# Measured values taken from PubChem BioAssay (Tox21).
# Records with an inconclusive call do not appear. Entries that show only a call come without a potency. Some compounds were tested as several samples or in several runs, with calls that do not always agree. Calls of active or inactive are those of the source. Calls come from the whole dose curve; as a rule, active = well fitted cell-killing curve with a large enough effect in the repeat runs; inconclusive = weak or mixed curves, or effect the other way; inactive = no such curve, though single readings can be large or run the other way.
# Experiment: qHTS assay for identifying genotoxic compounds that show differential cytotoxicity against isogenic chicken DT40 cell lines with known DNA damage response pathways - wild type cell line (AID 743012); note: nearly all actives have a fitted effect of over 60% in size
# Details: DT40 wild type chicken cells viability, CellTiter-Glo, 40 h; series mostly up to 68.4 µM
# Source text: U.S. Tox21 Program National Center for Advancing Translational Sciences [NCATS] NIH Chemical Genomics Center [NCGC] U.S. Environmental Protection Agency [EPA] National Institutes of Environmental Health Sciences [NIEHS] National Toxicology Program [NTP] U.S. Food and Drug Administration [FDA] Tox21 Assay Overview: DNA repair pathways play a critical role in cellular homeostasis by repairing DNA damage induced by endogenous processes and xenobiotics. Isogenic chicken DT40 cell lines deficient in different DNA repair pathways can be used to identify genotoxic compounds and aid in characterizing the nature of the DNA damage induced. Two DNA repair-deficient cell lines with disrupted genes, Rad54/Ku70 or Rev3, were used to screen the Tox21 10K compound library. Possible genotoxicity was based on the presence of a significant increase in cytotoxicity in one or more of the DNA repair-deficient cell lines compared to that observed in the parental DNA repair-proficient cell line. CellTiter Glo viability assay (Promega, Madison, WI) was used to measure cell viability in these cells after compound treatment. This assay includes the data from the wild type cell line.
# Tox21 Assay Protocol Summary: 300 DT40 wild type cells in 5 uL/well were dispensed into white, solid-bottom 1536-well plates using a Multidrop Combi (ThermoFisher Scientific, Waltham, MA) dispenser. After the assay plates were incubated at 37 C/5% CO2 for approximately 0.5 hour, 23 nL of compounds dissolved in DMSO, positive controls or DMSO only was transferred into the assay plate by a pintool work station (Kalypsys, San Diego, CA). The assay plates were incubated at 37 C/5% CO2 for 40 hours. After 5 uL per well of CellTiter-Glo reagent was added into each well of the assay plates, the plates were incubated for 30 min at room temperature and the luminescence intensity of the plates was measured using a ViewLux (PerkinElmer, Shelton, CT) plate reader.
# Potency is the fitted concentration of half-maximal effect.
row,Structure (SMILES),Potency
1,CC1CCC(C(C)CS)CC1S (stereo not given),inactive
2,CCc1ccc(C)cc1,inactive
3,Cc1ccc2c(c1)CCCN2,inactive
4,Cc1cc(CCC(=O)OCCOCCOCCOC(=O)CCc2cc(C)c(O)c(C(C)(C)C)c2)cc(C(C)(C)C)c1O,26.6 µM (active)
5,CN=C(N)NC(=O)Nc1c(C)cccc1C,inactive
6,Cc1cccc2sc(N)nc12,inactive
7,CC(C)C1CCC(C(=O)N[C@H](Cc2ccccc2)C(=O)O)CC1 (stereo not given in full),inactive
8,Cc1c[nH]c2ccccc12,inactive
9,CCCc1nc2c(C)cc(-c3nc4ccccc4n3C)cc2n1Cc1ccc(-c2ccccc2C(=O)O)cc1,inactive
10,CCC(=O)OCc1ccc(OC)cc1,inactive
11,CO[C@@H]1[C@@H](OC)[C@H](C)[C@@](O)(CC(=O)O)O[C@H]1[C@H](C)[C@H]1O[C@@]2(CC[C@@](C)([C@H]3CC[C@@](C)([C@@H]4O[C@@H]([C@H]5O[C@](C)(O)[C@H](C)C[C@@H]5C)C[C@@H]4OC4C[C@H](OC)[C@@H](OC)[C@H](C)O4)O3)O2)C[C@H](O)[C@H]1C (stereo not given in full),0.168 µM (active)
12,COc1ccc2nc(S(=O)Cc3ncc(C)c(OC)c3C)[nH]c2c1 (stereo not given),21.1 µM (active) and inactive
13,Cc1ccc(NC(=O)N(C)C)cc1NC(=O)N(C)C,inactive
14,CCCCOC(=O)CCCCC(=O)OCCCC,inactive
15,CCN(Cc1cccc(S(=O)(=O)O)c1)c1ccc(C(=C2C=CC(=[N+](CC)Cc3cccc(S(=O)(=O)O)c3)C=C2)c2ccccc2S(=O)(=O)[O-])cc1,15.4 µM (active)
16,CCN(CC)C(=O)N1CCN(C)CC1,inactive
17,CC(=O)OCC(=O)[C@@]1(OC(C)=O)[C@@H](C)C[C@H]2[C@@H]3C[C@H](F)C4=CC(=O)C=C[C@]4(C)[C@@]3(F)[C@@H](O)C[C@@]21C,26.6 µM (active)
18,CCCCCCCCCCCCCC(=O)OCC(O)CO (stereo not given),inactive
19,CC(CN(CCN(CC(C)OCCO)CC(C)OCCO)CC(C)OCCO)OCCO (stereo not given),18.6 µM (active)
20,O=C(NC(Cc1cc(=O)[nH]c2ccccc12)C(=O)O)c1ccc(Cl)cc1 (stereo not given),inactive

row,Structure (SMILES),Potency
1,CC(=O)NCCO,inactive
2,Cc1ccc(Nc2c(F)cccc2Cl)c(CC(=O)O)c1,inactive
3,COc1ccc(C(=O)NCc2ccc(OCCN(C)C)cc2)cc1OC,inactive
4,C=C(C)c1ccccc1,inactive
5,CCCCC(CC)COS(=O)(=O)O (stereo not given),inactive
6,N[C@@H](Cc1cc(I)c(O)c(I)c1)C(=O)O,inactive
7,CNCc1ccc(NC(=O)c2c[nH]c3c2C(=O)CCC3)cc1,61.1 µM (active)
8,CC(=O)OCCC1CCCCC1,inactive
9,CCN(CC)c1ccc(C(=C2C=CC(=[N+](CC)CC)C=C2)c2ccc(S(=O)(=O)O)cc2S(=O)(=O)[O-])cc1,24.3 µM (active)
10,NC(=O)CCCCC(N)=O,inactive
11,C1CCCCC1,inactive
12,Cc1cccc(C)c1NC(=O)c1cc(S(N)(=O)=O)c(Cl)cc1O,inactive
13,CC(=O)N[C@@H](Cc1ccc(O)cc1)C(=O)O,inactive
14,CCCCCCCCCCCSCC(=O)O,inactive
15,CNS(=O)(=O)c1cc(C(=O)N2CCC(CCN3C4CCC3CC(n3c(C)nc5ccccc53)C4)(c3cccc(F)c3)CC2)c(Cl)cc1F (stereo not given),3.06 µM (active)
16,COc1cc(C(C)=O)ccc1OCCCN1CCC(c2noc3cc(F)ccc23)CC1,11.9 µM (active)
17,CCCCCCCCCCCCCCN(C)C,inactive
18,NC(=O)c1ccccc1[N+](=O)[O-],inactive
19,CCNc1nc(N)nc(Cl)n1,inactive
20,Cc1ccc2nc(N)[nH]c(=O)c2c1Sc1ccncc1,1.88 µM (active)
